Experimental data from PubChem BioAssay (Tox21).
Several values for one entry are separate records, joined by “and”; a condition that tells them apart may be missing. Equal entries are not always repeated. Results filed as inconclusive are left out. Some structures have more than one record in an assay (separate samples or runs), and their calls can disagree. Activity calls are given as the source filed them. Unless noted, calls follow the shape of the dose curve; as a rule, active = well fitted curve in the direction sought with a large enough effect in the repeat runs; inconclusive = weak or mixed curves; inactive = no such curve, though single readings can be large; an effect the other way counts as inactive or inconclusive.

Experiments:
[1] = A CellTox Green Cytotoxicity Assay to monitor cytotoxicity in HEK293 cells - 32 hour (AID 1224881); also: nearly all actives have a fitted effect of over 40% in size; also: potency is read from the fitted curve at half-maximal effect
How it was run: (§1)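 Seeding of HEK293 cells together with cytotoxicity dye preceded a 5 h incubation at 37 C/5% CO2. Test compounds in DMSO were then added and fluorescence monitored across 40 h.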

[2] = A CellTox Green Cytotoxicity Assay to monitor cytotoxicity in HepG2 cells - 0 hour (AID 1224882); also: nearly all actives have a fitted effect of over 35% in size
How it was run: (§2)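 Nonlytic assay: viable cells exclude the dye, so fluorescence scales with cell death. HepG2 at 600 cells/well, compounds added after 5 h, signal read across 40 h.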

[3] = A CellTox Green Cytotoxicity Assay to monitor cytotoxicity in HepG2 cells - 32 hour (AID 1224883); also: nearly all actives have a fitted effect of over 50% in size; also: potency is read from the fitted curve at half-maximal effect
How it was run: as §2

[4] = A CellTox Green Cytotoxicity Assay to monitor cytotoxicity in HEK293 cells - 8 hour (AID 1224884); also: nearly all actives have a fitted effect of over 35% in size; also: potency is read from the fitted curve at half-maximal effect
How it was run: as §1

[5] = qHTS RealTime-Glo MT Cell Viability Assay in HepG2 cells - 16 hour (AID 1224885); also: nearly all actives have a fitted effect of over 50% in size; also: potency is read from the fitted curve at half-maximal effect
How it was run: (§3)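 qHTS, HepG2, 600 cells/well, RealTime-Glo (NanoLuc + prosubstrate) added with cells; 5 h preincubation; DMSO compound addition; 37 C; luminescence at 0/8/16/24/32/40 h.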

[6] = qHTS RealTime-Glo MT Cell Viability Assay in HEK293 cells - 24 hour (AID 1224886); also: top concentration of the series differs between compounds; nearly all actives have a fitted effect of over 50% in size
How it was run: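 Assay medium contained NanoLuc luciferase plus cell-permeant prosubstrate, added with HEK293 cells at 600 cells/well. After 5 h at 37 C/5% CO2 compounds were added; plates stayed at 37 C for 40 h with serial luminescence reads.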

[7] = qHTS RealTime-Glo MT Cell Viability Assay in HEK293 cells - 8 hour (AID 1224887); also: nearly all actives have a fitted effect of over 50% in size; also: potency is read from the fitted curve at half-maximal effect
How it was run: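 Tox21 screen in HEK293 using RealTime-Glo MT chemistry, with cells and reagent co-dispensed. Luminescence proportional to viable cell number was captured at intervals during 40 h compound exposure at 37 C.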

[8] = A CellTox Green Cytotoxicity Assay to monitor cytotoxicity in HEK293 cells - 16 hour (AID 1224888); also: nearly all actives have a fitted effect of over 35% in size; also: potency is read from the fitted curve at half-maximal effect
How it was run: as §1

[9] = qHTS RealTime-Glo MT Cell Viability Assay in HepG2 cells - 0 hour (AID 1224889); also: nearly all actives have a fitted effect of over 50% in size
How it was run: as §3

[10] = A CellTox Green Cytotoxicity Assay to monitor cytotoxicity in HepG2 cells - 8 hour (AID 1224890); also: nearly all actives have a fitted effect of over 45% in size; also: potency is read from the fitted curve at half-maximal effect
How it was run: as §2

[11] = qHTS assay to identify small molecule antagonists of the estrogen receptor alpha (ER-alpha) signaling pathway using the BG1 cell line in the presence of 0.1 nM 17-beta-estradiol - cell viability counter screen (AID 1259241); also: nearly all actives have a fitted effect of over 40% in size
How it was run: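 VM7Luc4E2 cells (endogenous full-length ER-alpha, 4xERE-luciferase), cultured 5 days in charcoal-stripped serum, exposed to compounds with 0.1 nM 17beta-estradiol (final) for 22 hr at 37C. Viability read in same wells as live-cell protease fluorescence after 30 min.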

[12] = qHTS assay to identify small molecule antagonists of the androgen receptor (AR) signaling pathway using the MDA cell line in the presence of 0.5 nM R1881 - cell viability counter screen (AID 1259242); also: nearly all actives have a fitted effect of over 45% in size
How it was run: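 R1881 at 0.5 nM final stimulated MDA-kb2 cells during 16 hr compound treatment at 37C. Cytotoxicity read: CellTiter-Fluor fluorescence after 30 min.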

[13] = target: Estrogen receptor (Homo sapiens) (UniProt P03372); test: qHTS assay to identify small molecule antagonists of the estrogen receptor alpha (ER-alpha) signaling pathway using the BG1 cell line in the presence of 0.1 nM 17-beta-estradiol (AID 1259244); also: nearly all actives have a fitted effect of over 50% in size
Estrogen receptor (Homo sapiens), sequence (P03372 whole entry, looked up): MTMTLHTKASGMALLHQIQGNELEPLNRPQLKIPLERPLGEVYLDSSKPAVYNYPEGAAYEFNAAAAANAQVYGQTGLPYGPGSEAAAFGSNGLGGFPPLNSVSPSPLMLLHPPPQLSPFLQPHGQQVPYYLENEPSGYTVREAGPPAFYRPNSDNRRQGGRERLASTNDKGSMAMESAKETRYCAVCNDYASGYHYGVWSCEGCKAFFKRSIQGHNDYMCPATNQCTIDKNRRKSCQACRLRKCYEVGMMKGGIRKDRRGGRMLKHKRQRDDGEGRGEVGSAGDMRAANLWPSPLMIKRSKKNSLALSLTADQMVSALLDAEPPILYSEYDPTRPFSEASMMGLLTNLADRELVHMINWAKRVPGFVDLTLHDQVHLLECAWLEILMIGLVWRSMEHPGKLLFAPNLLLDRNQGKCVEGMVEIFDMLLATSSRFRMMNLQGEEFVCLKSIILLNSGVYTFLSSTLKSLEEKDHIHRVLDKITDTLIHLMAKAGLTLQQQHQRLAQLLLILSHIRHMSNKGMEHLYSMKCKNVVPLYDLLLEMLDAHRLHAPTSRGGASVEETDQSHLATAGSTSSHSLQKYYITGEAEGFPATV
How it was run: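 VM7Luc4E2; 4xERE-luciferase; 0.1 nM E2 final; 22 h co-incubation, 37C; ONE-Glo luminescence after 30 min at room temperature.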

[14] = qHTS assay to identify small molecule HDAC inhibitors - cell viability counter screen (AID 1259365); also: nearly all actives have a fitted effect of over 50% in size; also: potency is read from the fitted curve at half-maximal effect
How it was run: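 Wild-type HCT-116 cells, 1,500/well, cultured overnight, then compound-treated 2 h at 37 C. Viability measured as ATP luminescence with CellTiter-Glo after 30 min at room temperature.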

[15] = qHTS assay to identify small molecule agonists of the sonic hedgehog signaling (Shh) pathway - cell viability counter screen (AID 1259366); also: nearly all actives have a fitted effect of over 50% in size; also: potency is read from the fitted curve at half-maximal effect
How it was run: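 NIH/3T3-derived Gli1-Luc reporter cells, 2,000 per well, received compound after 4 h and were treated about 23 h at 37C. Viability measured in the same wells by CellTiter-Fluor fluorescence after 1 h.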

[16] = qHTS assay to identify small molecule antagonists of the sonic hedgehog signaling (Shh) pathway - cell viability counter screen (AID 1259367); also: nearly all actives have a fitted effect of over 55% in size
How it was run: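 Cells: 3T3 Gli1-Luc, 2,000/well, 4 hr pre-incubation. Compounds in DMSO, then conditioned medium. Incubation 24 hr, 37C, 5% CO2. CellTiter-Fluor at 23 hr, 1 hr, fluorescence.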

[17] = qHTS assay to identify small molecule agonists of the sonic hedgehog signaling (Shh) pathway (AID 1259368; calls by dose curve;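 also: NIH/3T3-derived 3T3Gli1-Luc cells carrying a stable Gli1-driven firefly luciferase reporter; series mostly up to about 92 µM; nearly all actives have a fitted effect of over 15% in size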)
How it was run: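 Mouse fibroblast (NIH/3T3) reporter cells with stably integrated Gli1-Luc were treated 24 hr with compound; firefly luciferase luminescence served as the read-out.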

[18] = qHTS assay to identify small molecule HDAC inhibitors (AID 1259364);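 also: wild-type HCT-116 cells with endogenous class I/II HDAC activity; top concentration of the series differs between compounds; nearly all actives have a fitted effect of over 45% in size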
How it was run: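 Relative class I and II HDAC activity is taken from the luminogenic signal in HCT-116 cells, with compound exposure 2 hr and reagent development 30 min at room temperature.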

[19] = qHTS assay to identify small molecule phospholipidosis (PLD) inducers (AID 1259344; active = well fitted curve in the direction sought with a large enough effect; an effect the other way counts as inactive or inconclusive)
How it was run: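 Phospholipidosis is scored by imaging LipidTOX-stained pits in HepG2 cells exposed to compound for 24 h at 37 C; pit counts and integrated intensities per well and per cell serve as outputs.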

Measured: Potency

O=C([O-])c1ccccn1.O=C([O-])c1ccccn1.O=C([O-])c1ccccn1.[Cr+3]
not listed: [16] | [17] | [18] | [19]
inactive: all other assays above

CCCN(CCC)c1c([N+](=O)[O-])cc(C(C)C)cc1[N+](=O)[O-]
not listed: [17] | [18] | [19]
inactive: all other assays above

CCSCc1ccccc1OC(=O)NC
not listed: [18] | [19]
inactive: all other assays above

CCCCCCCCCCCCCCCl
not listed: [19]
inactive: all other assays above

C[C@H]1[C@@H]2Cc3ccc(O)cc3[C@@]1(C)CCN2C
not listed: [13] | [16]
inactive: all other assays above

CCC(C)Cl (stereo unspecified)
not listed: [19]
inactive: all other assays above

C[C@]12CC[C@H]3[C@@H](CCC4=CC(=O)CC[C@@H]43)[C@@H]1CC[C@@H]2OC(=O)CCc1ccccc1
not listed: [13]
inactive: all other assays above

CC[N+]1(C)CCCC(OC(=O)C(O)(c2ccccc2)c2ccccc2)C1 (stereo unspecified)
not listed: [13]
inactive: all other assays above

CC(C)C1(C)N=C(c2ncccc2C(=O)O)NC1=O (stereo unspecified)
not listed: [19]
inactive: all other assays above

CC(C)(C)CC(C)(C)c1ccc(O)cc1
48.6 µM (active) and inactive: [15]
active: [1] 12.3 µM and 19 µM | [3] 27.5 µM and 15.1 µM | [4] 15.5 µM and 12 µM | [5] 34.7 µM | [7] 34.7 µM | [8] 21.9 µM and 21.3 µM | [10] 17.4 µM and 10.7 µM
61.1 µM (active) and inactive: [14]
not listed: [13] | [16] | [17]
inactive: all other assays above

O=C(O)C(O)C(O)C(=O)O (stereo unspecified)
not listed: [18] | [19]
inactive: all other assays above

O=C=NC1CCCCC1
not listed: [19]
inactive: all other assays above

COC(=O)Cc1ccccc1
not listed: [16] | [18] | [19]
inactive: all other assays above

CCCCC(CC)CO[N+](=O)[O-] (stereo unspecified)
not listed: [17] | [18] | [19]
inactive: all other assays above

C[N+](C)(C)CCOC(=O)C(O)(c1ccccc1)c1ccccc1
not listed: [13]
inactive: all other assays above
